Compounds without any hit were thinned out: in the full panel of roughly 79,000, 15% have a hit. Values without a mark were called inactive. Activity calls are given as the source filed them. Rule as the data show it: active = growth inhibition above about 70%; inactive = the rest.
Experiments:
[1] = NCI Yeast Anticancer Drug Screen. Data for the rad50 strain (AID 155);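 also: 0% = growth of vehicle-only cultures of the same strain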; details: S. cerevisiae rad50 strain growth inhibition; at 50.0 µM; hits give high values
Outline: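 DNA repair mutant yeast, compound exposure, growth read-out; inhibition is taken relative to vehicle.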

[2] = NCI Yeast Anticancer Drug Screen. Data for the mec2-1 strain (AID 157); details: S. cerevisiae mec2-1 strain, at 50.0 µM, hits give high values
Outline: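 Growth inhibition is read against vehicle-treated controls after compound exposure of the mec2-1 yeast strain, which is defective in DNA damage repair or cell cycle control.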

[3] = NCI Yeast Anticancer Drug Screen. Data for the sgs1 mgt1 strain (AID 161);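 also: 0% = growth of cultures given vehicle only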; details: S. cerevisiae sgs1 mgt1 strain, at 50.0 µM, hits give high values
Outline: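 Yeast cells carrying a defined DNA-repair defect were exposed to test compounds. Growth inhibition was measured relative to vehicle-treated controls.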

[4] = NCI Yeast Anticancer Drug Screen. Data for the cln2 rad14 strain (AID 165);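 also: 0% = growth equal to vehicle treated cultures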; details: S. cerevisiae cln2 rad14 strain, at 50.0 µM, hits give high values
Outline: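 Growth inhibition, relative to vehicle-treated controls, is the read-out. The test organism is a yeast strain with defined genetic alterations, cln2 rad14.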

[5] = NCI Yeast Anticancer Drug Screen. Data for the bub3 strain (AID 167); details: S. cerevisiae bub3 mutant strain, at 50.0 µM, hits give high values
Outline: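 In this screen, a yeast mutant lacking normal mitotic checkpoint function is challenged with compound. Relative growth versus vehicle gives the inhibition value.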

[6] = NCI Yeast Anticancer Drug Screen. Data for the mlh1 rad18 strain (AID 175); details: S. cerevisiae mlh1 rad18 strain growth inhibition; at 50.0 µM; hits give high values
Outline: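 Cells of a genetically altered yeast strain, deficient in DNA damage repair, were treated with compound. Their growth was then compared with that of vehicle-treated cultures to give inhibition.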

Compound | growth inhibition [1] | growth inhibition [2] | growth inhibition [3] | growth inhibition [4] | growth inhibition [5] | growth inhibition [6]
C/C=N/Nc1ccccc1 | 24.8% | -1.4% | 18.2% | 32.9% | 31.9% | 30%
Cc1ccc(C(=O)NC2CCCCC2)cc1N=NN(C)C | 31.4% | -7.55% | 18.7% | 19.1% | 9.45% | -11.4%
Cc1cccc(OC(=O)Oc2cccc(C)c2)c1 | -5.75% | -9.25% | -4.35% | -15.7% | 20.6% | 31.1%
O=[N+]([O-])c1ccc(N/N=C2/CC(c3ccccc3)C(c3ccccc3)=C2Cl)c([N+](=O)[O-])c1 (stereo unspecified) | 26.2% | 15.6% | 9.45% | 24.4% | -1.75% | 15.7%
Nc1nnc2cc(Br)ccc2n1 | -6% | -2.55% | 17.7% | 14.2% | 19.5% | 4.45%
O=N[O-].O=N[O-].[Co].[NH-]CC[N-]CC[N-]CC[NH-] | 10.4% | 7.2% | 1.9% | 3.65% | 19.6% | 11%
CC(C)(C)C1=CC(=N/N=c2\scc(-c3ccccc3)n2Cc2ccccc2)C=C(C(C)(C)C)C1=O | 17.4% | -4.6% | -5.35% | -29.5% | -11.6% | -2.6%
O=C1C2C3CCC(O3)C2C(=O)N1Cc1ccccc1CN1C(=O)C2C3CCC(O3)C2C1=O (stereo unspecified) | 82% (active) | 95.2% (active) | 89.2% (active) | 98.6% (active) | 98.1% (active) | 95.8% (active)
COc1ccc(C(=O)C2CCC(C(=O)O)C2)cc1 (stereo unspecified) | -25.4% | -27.9% | -5.35% | -6.35% | -21.9% | -13.2%
CC(=O)Nc1ccc2c(c1)N(O)C(=O)C2(C)C | 7.9% | 6.3% | 11.4% | -36.1% | 5.5% | -0.6%
OC1CSCCSCCCSCCSC1 | 34.1% | 22.4% | 44.5% | 15.5% | 35.1% | 40.4%
CCOC(=O)c1ccc(-n2nc3nc(N)[nH]c(=O)c3n2)cc1 | -17.8% | -21.2% | -4.35% | -4.15% | -52.9% | -34.4%
O=C(O)CCC(=O)c1ccc(O)cc1 | -0.2% | -27% | -7.1% | -14.7% | -14% | 13.6%
CC1=CCC2N=C(c3ccccc3)CC2(C)C1=O (stereo unspecified) | 27.4% | 21.6% | 24.3% | -11.3% | -46.2% | -16.6%
CC1COC(c2ccc(Cl)cc2)O1 (stereo unspecified) | 12.2% | 18.1% | 22% | 20.4% | -1.25% | 12.7%
O=C(O)c1ccc(O)c([N+](=O)[O-])c1 | 8.2% | -33.5% | 6.5% | 9% | 6.85% | 27.2%
COc1c(OC(C)=O)cc(Cl)c(C=O)c1[N+](=O)[O-] | 5.25% | 2.4% | 19.3% | 5.8% | 1.55% | -9.3%
COc1ccc(C[N+](C)(C)N)cc1OC | -13.8% | -18.2% | -21.9% | -9.7% | -40.5% | -34.1%
CCOC(=O)C(NC(C)=O)C(O)c1ccc(C(C)C)cc1 (stereo unspecified) | 10.8% | 4.4% | 8.45% | -33.7% | 14.8% | 14.7%
CCCCCCCCCCCC(=O)Nc1cc(Cl)c(OC)cc1OC | -17.4% | 6.75% | 13.9% | -32.8% | 7.1% | 48.4%
Cc1cccc(NCc2ccccc2)c1 | 32.5% | 5.95% | 19.4% | -22.1% | 29.6% | 24.9%

Compound | growth inhibition [1] | growth inhibition [2] | growth inhibition [3] | growth inhibition [4] | growth inhibition [5] | growth inhibition [6]
Cn1c(=O)c2c(nc(NCCOC(=S)S)n2C)n(C)c1=O | -44.8% | 1.8% | -10.3% | 32.5% | 5.3% | 15.9%
C/C(=N\[N+](C)(C)C)c1ccc2ccccc2c1 | 9.65% | -2.45% | -1.6% | 5.5% | -6% | -9.6%
Cc1c(C)c(C)c(CNNC(=S)Nc2cccc(Cl)c2)c(C)c1C | -6.35% | 5.7% | -1.35% | -3.45% | -3.5% | 21.1%
CCOc1ccc(OCC)c2c1C(=O)c1ccccc1C2=O | -6.8% | 15.3% | 1.15% | -1.3% | 9.15% | -5.8%
Cc1nc(N)nc(C)c1N=Nc1ccc(Cl)cc1Cl | -0.75% | 6.8% | 0.5% | -7.3% | -5.25% | 9.6%
Cc1ccc(C(=O)O)c(O)c1 | 11.7% | -1.7% | -14.8% | -13.9% | -26% | -2.5%
CC1CCCCC12COC(O)CO2 (stereo unspecified) | -22.5% | -23.4% | -19.1% | -11.7% | -24.1% | -31.9%
CC(=NCc1ccccc1)c1c(C)cc(=O)n(-c2ccccc2)c1O | -12.8% | -6.45% | -6.15% | -70.5% | -24.8% | -12%
O=[N+]([O-])c1ccc(Cl)cc1N/N=C/c1ccnc2ccccc12 | -53.4% | -56.1% | -28.6% | -15.1% | -17.4% | -54.9%
Cn1c(=O)c2c(nc(Cl)n2Cc2ccc([N+](=O)[O-])cc2)n(C)c1=O | -2.35% | 20% | -2.55% | -39.3% | 20.1% | 1%
CC(O)C([NH-])C(=O)O.CC([NH-])C(=O)O.[Cu+2] (stereo unspecified) | 26.6% | 15.7% | 6.95% | 12.7% | 13.3% | 15.4%
CN1C(=O)C2(C=CCCC2)c2ccccc21 (stereo unspecified) | -10.5% | -8.4% | -0.7% | -14.3% | -0.5% | -10.4%
CCOC(=O)c1cc2c(nc1N)C(=O)CCCC2 | -34.5% | -59.1% | -48.3% | -23.9% | -24.6% | -31.6%
N#CCC(=O)c1ccc(N)cc1 | 16.1% | -19.6% | 2.2% | 13.9% | -11% | 13.4%
Cc1ccc(S(=O)(=O)C2(NC(=O)c3ccc(Cl)cc3)CC2)cc1 | 10.6% | 15.5% | -6.9% | 5.4% | -11.5% | -2.4%
COc1cccc(C2CC(c3cc(OC)c(OC)c(OC)c3)CC(c3cccc(OC)c3)N2)c1 (stereo unspecified) | -5.4% | 1.45% | 15.2% | 16.4% | 19.6% | 5.7%
Cc1ccc2c(c1)sc(C)[n+]2CCO | -19.9% | -19.5% | -38.8% | -5.65% | -9.65% | -18.4%
CCCCC(CC)CN(CC(CC)CCCC)C1C=CCCC1 (stereo unspecified) | 3.6% | -10.3% | 7.9% | -36.8% | 6.5% | 2.7%
CC(=O)N(C)N=NCCCl | 26.2% | 7.2% | 10.2% | -29.1% | 12% | 3.85%
CC(C)c1cc(C(C)C)c(B(c2ccccc2)c2ccccc2)c(C(C)C)c1B(c1ccccc1)c1ccccc1 | -13.7% | 4.8% | 18.4% | 6.3% | 6.35% | 13.9%

Source: PubChem BioAssay (NCI)
